The values below come from PubChem BioAssay AID1851 (National Center for Advancing Translational Sciences (NCATS), 2009).

Broadly, the AC50 is the concentration at which the activity in the assay is half-maximal.

Values joined by “and” are separate entries in the source; they are usually repeats but may differ in a detail not shown here. Equal entries are not always repeated. The campaign covered roughly 16,000 compounds. About 5,700 (36%) were called active. Another 24% or so got no clear call; they are omitted. The list shows a part of the results. A number with no mark means an inactive call. The call rests on the fitted dose curve; in most records, active means well fitted curve in the direction sought with a large enough effect; inconclusive means small, poorly fitted or top-dose-only effect, or effect the other way; inactive means no such curve, though single readings can be large or run the other way.
On the % scale 0 is the no-effect control and ±100 the full control effect.

Sequence of Cytochrome P450 1A2 (Homo sapiens) (P05177 whole entry, looked up): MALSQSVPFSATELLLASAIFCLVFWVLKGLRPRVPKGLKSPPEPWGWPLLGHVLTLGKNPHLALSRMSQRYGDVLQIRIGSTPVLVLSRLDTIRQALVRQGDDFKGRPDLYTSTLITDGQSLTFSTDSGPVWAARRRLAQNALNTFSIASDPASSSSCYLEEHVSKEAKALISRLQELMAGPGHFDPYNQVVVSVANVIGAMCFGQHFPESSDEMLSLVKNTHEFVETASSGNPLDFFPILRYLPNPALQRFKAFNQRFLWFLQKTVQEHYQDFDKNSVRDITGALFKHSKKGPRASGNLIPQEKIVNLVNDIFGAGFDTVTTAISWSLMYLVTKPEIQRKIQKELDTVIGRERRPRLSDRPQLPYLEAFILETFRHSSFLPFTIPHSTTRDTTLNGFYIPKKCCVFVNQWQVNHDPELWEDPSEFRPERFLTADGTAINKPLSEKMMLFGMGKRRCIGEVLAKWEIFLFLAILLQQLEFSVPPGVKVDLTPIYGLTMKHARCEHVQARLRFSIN

The test has as its target Cytochrome P450 1A2 (Homo sapiens) (UniProt P05177). Kind of test: Cytochrome panel assay with activity outcomes. The settings on record: recombinant CYP, pro-luciferin dealkylation, luminescence, p450-cyp1a2; series mostly up to 57.1 µM.
Regarding `Cc1cc2c(cc1C)NC1=C(N2)O[C@H](c2c[nH]c3ccc(COc4ccccc4)cc23)C1=O`, the AC50 is 2.51 µM (active).
With `O=C1C2=C(Nc3cc([N+](=O)[O-])ccc3N2)O[C@@H]1c1c[nH]c2ccc(COc3ccccc3)cc12`, the AC50 is 2.51 µM (active).
`COC(=O)C/C=C\[C@@H](C)[C@@H](/C=N\OC[C@@H]1O[C@H](c2ccccc2)C=C[C@@H]1Oc1ccc(OC)cc1)OC`: the activity, negative = inhibition is 10.1% [at 11.4 µM].
For `Cc1cc(C)c(C#N)c(SCC(=O)c2ccc(Cl)cc2Cl)n1`, the AC50 is 2.24 µM (active).
Same read-out and setting: under `COc1ccc(C(=O)N2CC3(CC(c4ccc(Cl)cc4)=NO3)C[C@H]2C(=O)NCC(N)=O)cc1` (stereo partly specified) stands “inactive”; under `OC[C@@H]1O[C@@H](n2cnc3c(N[C@@H]4C[C@@H]5CC[C@H]4C5)ncnc32)[C@@H](O)[C@H]1O`, “inactive”; under `CCn1c(-c2ccccc2Cl)nn(CC(=O)Nc2cc(Cl)ccc2Cl)c1=S`, 15.8 µM (active).
Same read-out and setting: next, `CCC[C@@H]1C[C@@]1(CCC)C(NC(=O)c1ccc(-c2ccccc2)cc1)c1cccc(Cl)c1` (stereo partly specified): “inactive”; `O=C(O)[C@@H]1CCCNC1`: “inactive”.
Same read-out and setting: under `Cc1ccc(NC(=S)N2CCN(C3CCCCC3)CC2)cc1` stands “inactive”.
On to `COCCn1c(=O)c(-c2cccc(C#N)c2)nc2cnc(Oc3ccccc3)nc21`, for which the AC50 is 15.8 µM (active).
On the same count and under the same terms, under `Cc1nnc(SCC2=C(C(=O)O)N3C(=O)[C@@H](NC(=O)Cn4cnnn4)[C@@H]3SC2)s1` stands “inactive”; under `CC[n+]1c(P(=O)([O-])c2ccccc2)[nH]c2ccccc21`, “inactive”.
On the same count and under the same terms, next, `COCC(=O)N1CCC2(CCCN(C(=O)Nc3ccccc3)C2)CC1`: “inactive”; `Nc1ccccc1S[C@@H](C[N+](=O)[O-])c1ccc2c(c1)OCO2`: 0.631 µM (active); `O=Nc1ccc(NOC(=O)c2ccc(Br)cc2)cc1`: “inactive”.
Still for that read-out and setting: next, `CCOc1ccc(C2=Nn3c(nnc3-c3ccco3)SC2)cc1`: 2 µM (active); `O=C(O)c1nn(-c2ccccc2)ccc1=O`: “inactive”; `CC(C)(C)C(=O)NC(Nc1cccc2cccnc12)C(Cl)(Cl)Cl` (stereo unspecified): 20 µM (active).
Take `O=C(Nc1nnc(C2CC2)s1)c1ccc(S(=O)(=O)c2ccccc2)cc1`: the AC50 result was “inactive”.
On to `CCc1cc2c(nc1CC)CCN(CC/C(C)=N/O[C@@H](C)c1cn([C@H](CO)Cc3ccccc3)nn1)C2`, for which the activity, negative = inhibition is -13.3% [at 11.4 µM] and 1.01% [at 11.4 µM].
The same measure, in the same setting: under `c1ccc2c[n+](Cc3ccnc4ccccc34)ccc2c1` stands -21.8% [at 2.29 µM].
Turning to `Cc1cccc(N(C)C(=S)Oc2ccc3ccccc3c2)c1`, the AC50 is 2.51 µM (active).
On the same count and under the same terms, under `COc1ccc(N2C(=O)CSC2c2cccc(F)c2)c(OC)c1` (stereo unspecified) stands “inactive”.
For `O=C1SC(c2ccccc2)=C/C1=C\N1CCCCC1`, the AC50 was 1 µM (active).
Still for that read-out and setting: next, `Cc1noc(C)c1C(=O)N1CCC[C@@]2(CCN(Cc3cc(C(F)(F)F)cc(C(F)(F)F)c3)C2)C1`: “inactive”.
